High-throughput results as filed in PubChem.
FMDV inh = High Throughput Screening for Foot and Mouth Disease Virus Antivirals; Potency, µM (top dose mostly 57.9 µM), without a hit: at the highest dose activity change, negative = inhibition, usual class: inhibitors; 410,000 compounds, 1.2% hits; FMDV antiviral cell-based qHTS; calls by dose curve; tested in HEK293T cells; also: read-out not given here; nearly all actives have a fitted effect of over 45% in size
Marburg entry inh = qHTS for inhibitors of binding or entry into cells for Marburg Virus. Potency, µM (highest dose often 37.8 µM), inactives show at the highest dose activity change, negative = inhibition, actives largely listed as inhibitors. 300,000 compounds, 1.8% hits. Marburg virus pseudotyped entry inhibition, cell reporter; calls by dose curve; tested in HEK293 cells
HCV inh = qHTS Assay for Inhibitors of Hepatitis C Virus (HCV); Potency, µM (highest dose often 41.8 µM), without a hit: top-dose activity change, negative = inhibition, hits mostly inhibitors; 340,000 compounds, 3.4% hits; Huh7.5.1 HCVcc-Cre infection, luciferase reporter, 44 h
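1,000 cells/well; 4 h culture; + compound; + HCVcc-Cre (~0.5 moi); 44 h; luciferase substrate, RT 15 min; read 15 sec.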
RE007 growth inh = qHTS Assay for Inhibitors of the HIV-1 protein Vpr. S. pombe RE007 Vpr strain, BacTiter-Glo ATP luminescence, 24 h. Potency, µM (doses to about 92.2 µM), inactives show at the highest dose activity change, negative = less growth, usual class: inhibitors. 360,000 compounds, 0.21% hits. AID 651644, 2012; active = well fitted falling curve with a large enough effect; inconclusive = small, poorly fitted or top-dose-only effect; inactive = no such curve, though single readings can be large or run the other way; also: nearly all actives have a fitted effect of over 50% in size
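Fission yeast RE007 carrying one integrated HIV-1 vpr copy, seeded at OD 0.01 in PMG+AL medium with 23 nL pinned compound. Grown 24 h at 30 degrees; viability read by BacTiter-Glo luminescence after 5 min.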
LASV entry inh = qHTS for Inhibitors of binding or entry into cells for Lassa Virus | Lassa virus pseudotype entry inhibition, cell reporter | Potency, µM (top dose mostly 37.9 µM), for inactives: at the top dose activity change, negative = inhibition, actives largely listed as inhibitors | 300,000 compounds, 1.2% hits | AID 540256, 2011; calls by dose curve; tested in HEK293 cells; also: nearly all actives have a fitted effect of over 50% in size
Sm TGR block = qHTS Assay for the Inhibitors of Schistosoma Mansoni Peroxiredoxins; 360,000 compounds, 3% hits; Potency, µM (titrated, usually from 114 µM), without a hit: at the top dose activity change, negative = inhibition, hits mostly inhibitors; purified TGR, DTNB reduction, TNB absorbance 405 nm; also: nearly all actives have a fitted effect of over 60% in size
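First, TGR (20 nM dispensed) and NADPH were mixed with compound. Second, a 15 min room-temperature incubation followed. Third, further NADPH and then DTNB were added to start the reaction. Finally, TNB absorbance was monitored kinetically.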
* hit, by the source's call; ? = inconclusive; . = not tested or not shown; [ ] = another dose, or the depositor's remark. Rows were chosen to be rich in hits. Some 7.2% of all compounds tested hit in one or more screens of this group. Unless noted, calls follow the shape of the dose curve; as a rule, active = well fitted curve in the direction sought with a large enough effect; inconclusive = small, poorly fitted or top-dose-only effect, or another doubt; inactive = no such curve, though single readings can be large; an effect the other way counts as inactive or inconclusive. % is scaled to controls: 0 for no effect and ±100 for the full control effect; potency is read from the fitted curve at half-maximal effect.

SMILES	FMDV inh	Marburg entry inh	HCV inh	RE007 growth inh	LASV entry inh	Sm TGR block
Cc1ccc(CN(C(=O)COc2ccc([N+](=O)[O-])cc2)c2ccccn2)cc1	-25%	14%[46.1 µM]	.	.	-3%[46.1 µM]	0%
Cc1nc2sc3c(c2c(=O)n1NC(=O)CCBr)CCCC3	?	.	-15%	2%	.	40µM*
COc1ccc(/C=C/C(=O)C2CC2)cc1COc1cccc(C)c1C	?	?	?	-1%	7.1µM*	9%
C=CCNC(=S)Nc1c(C(=O)OC)[nH]c2cc(OC)ccc12	25%	.	13%	20%	.	1.8µM*
CSCCC(NS(=O)(=O)c1ccc2c(c1)oc(=O)n2C)C(=O)N1CCN(c2cccc(Cl)c2)CC1 (configuration not stated)	-19%	.	.	.	?	8%
COc1ccc(Cl)cc1/C=C1/C(=O)ON=C1C	32µM*	-7%[46.1 µM]	3%	32%	?	?
O=C(c1ccco1)N1CCN(c2nc(C(F)(F)F)nc3c2nnn3Cc2ccccc2)CC1	14µM*	?	4µM*	-13%	?	-8%
CCOc1cc(CNS(=O)(=O)c2ccc3c(c2)C(C)(C)C(=O)N3)cc(OCC)c1OCC	1%	.	.	.	8%[46.1 µM]	8%
Cc1ccc(S(=O)(=O)c2nc(-c3ccccc3)oc2NCCN2CCOCC2)cc1	-5%	?	4%	20%	-28%	45µM*
COc1ccc(CCNc2cc(C)nc3c(-c4ccc(Cl)cc4)cnn23)cc1OC	-28%	-11%	?	-6%	-4%	0%
COc1cc(C(=O)O/N=C(\N)Cc2ccc([N+](=O)[O-])cc2)cc(OC)c1OC	?	2.5µM*	?	-7%	3.2µM*	7%
COc1ccc(N(C(=O)c2snc(C(N)=O)c2N)C(C(=O)NCc2ccc(F)cc2)c2ccc(C)o2)c(OC)c1 (configuration not stated)	16%	13µM*	?	-4%	8.9µM*	8%
COC(=O)C(C)Sc1nnc2cc(C)c3cc(C)cc(C)c3n12 (configuration not stated)	-10%	5%[46.1 µM]	.	.	10%[46.1 µM]	-2%
COc1ccc(C(C(=O)NC2CCCCC2)N(C(=O)c2snc(C(N)=O)c2N)c2ccc(OC)cc2OC)cc1 (configuration not stated)	6%	?	8.9µM*	0%	?	1%
CNC1CCC(c2ccc(Cl)c(Cl)c2)c2ccccc21 (configuration not stated)	-15%	.	.	.	.	.
C[C@@H]1O[C@@H](O[C@H]2C[C@@H](O)[C@]3(CO)[C@H]4[C@H](O)C[C@]5(C)[C@@H](C6=CC(=O)OC6)CC[C@]5(O)[C@@H]4CC[C@]3(O)C2)[C@H](O)[C@H](O)[C@H]1O	?	0.065µM*	2.2µM*	1%[18.4 µM]	0.046µM*	-8%
CCC1CCCCN1c1nc(-c2ccncc2)nc2ccccc12 (configuration not stated)	?	9.2µM*	11µM*	10%	?	-2%
Cc1cc(Oc2nc3ccccn3c(=O)c2/C=C(\C#N)C(=O)NC2CCS(=O)(=O)C2)ccc1Cl (configuration not stated)	?	?	?	-13%	?	-9%
CN1CCN(CCC(=O)N2c3ccccc3Sc3ccc(C(F)(F)F)cc32)CC1	.	?	5.6µM*	-8%	-8%	-5%
O=C(O)/C=C/S(=O)(=O)c1ccc2ccccc2c1	-3%	.	6%	-9%	.	0.89µM*
CCOc1ccc(CCNC(=O)c2cc3c(s2)-c2ccccc2OC3)cc1OCC	0%	?	.	.	.	4%
COc1ccc(S[C@@H](CCN2CC[C@H](C)CCC2=O)c2ccccc2)cc1	-6%	.	?	17%	.	40µM*
COC(=O)c1cc(CNC(=O)c2ccc3ncccc3c2)cc(NC(=O)c2ccccc2Cl)c1	3%	.	.	.	.	.
Fc1cccc(F)c1-n1c(CN2CCOCC2)csc1=S	-21%	.	-6%	-16%	.	-1%
Cc1cc(C)n(-c2ccc(C(=O)Nc3ccc(C)c(S(=O)(=O)N4CCOCC4)c3)cc2)n1	14µM*	10µM*	?	22%	?	1%
SMILES	FMDV inh	Marburg entry inh	HCV inh	RE007 growth inh	LASV entry inh	Sm TGR block
Cc1cc(C)c(-c2cc([C@H](C)ON=C[C@@H](C)[C@H](OCc3ccccc3)C(C)C)on2)c(C)c1	.	6%[14.2 µM]	.	.	.	.
Cc1ccc(-c2c3c(=O)n(C)c(=O)n(C)c3cn2Cc2ccccn2)cc1	-24%	-1%	13%	-4%	-3%	35µM*
C#CCOCCOCCOCCNc1nc(N2CCN(C(=O)CCCCCCCCCCNC(=O)[C@H]([C@@H](C)CC)n3cc(CCCCN=C(N)N)nn3)CC2)nc(N2CCN(C(=O)CCCCCCCCCCNC(=O)[C@H](CCCCN)n3cc(C)nn3)CC2)n1	35µM*	.	?	0%	.	40µM*
O=C(Nc1cccc(C(F)(F)F)c1)c1cccnn1	-7%	2%[46.1 µM]	2%	-14%	4%[46.1 µM]	89µM*
O=C(N/N=C/c1cccnc1)c1ccccc1OCc1cccc(Br)c1	?	?	?	3%	-15%	6%
C/C(=N\NC(=S)NC(C)C)c1ccc(Cl)s1	1%	-12%	6.3µM*	-18%	-1%	-7%
CS(=O)(=O)c1nc(S(=O)(=O)c2ccc(Cl)cc2)c(NCc2ccccn2)s1	4%	-4%[46.1 µM]	19%	5%	.	35µM*
Fc1ccc(COc2ccccc2CNCc2ccncc2)cc1	-18%	-39%	?	11%	-13%	1%
CCCCN(C)C(=O)Cn1c(C2CC(=O)N(c3ccc(C)cc3)C2)nc2ccccc21 (configuration not stated)	-3%	29%[46.1 µM]	.	.	24%[46.1 µM]	5%
COc1ccc(CCN2C(=O)CC(Sc3ncccc3C(=O)O)C2=O)cc1OC (configuration not stated)	-11%	1%	-8%	-9%	1%	11µM*
Cc1[nH]c2ccccc2c(=O)c1C(=O)/C=C/c1ccccc1	13µM*	.	11µM*	-10%	.	32µM*
COC(=O)CCn1c(C)cc(C(=O)COc2ccccc2C(N)=O)c1C	16µM*	?	?	7%	-32%	-13%
O=C(Oc1ccc(N(C(=O)c2ccncc2)S(=O)(=O)c2ccc(F)cc2)cc1)c1ccncc1	-14%	-3%	-17%	1%	0%	28µM*
O=C(c1ccccc1Br)N1CCC(c2nc3ccccc3o2)CC1	-24%	-9%[46.1 µM]	.	.	-8%[46.1 µM]	0%
COCc1cc(C)nc2sc3c(c12)NC(c1ccc(O)cc1)N(c1ccc(OC)cc1)C3=O (configuration not stated)	-9%	?	.	.	?	5%
Cc1ccc(C(=O)c2c3ccc([N+](=O)[O-])cc3[n+]([O-])n2CCC(N)=O)cc1	13%	.	13µM*	-5%	.	?
COc1ccc(CCC(=O)NCc2ccco2)cc1	-15%	?	6%	37%	0%	56µM*
CCOc1ccccc1NC(=O)CSc1nc2c(sc3ccccc32)c(=O)n1CCCC(=O)NC1CCCC1	2%	-2%[46.1 µM]	.	.	3%[46.1 µM]	0%
Fc1ccc(Br)cc1C1C=C(c2ccc(Br)s2)Nc2ncnn21 (configuration not stated)	?	?	?	-16%	?	1.3µM*
